Bioassay records from PubChem.
Hits are enriched below; roughly 0.4% of the tested compounds scored in any of these assays.
Rac1 wt GTP bind = wildtype Rac1 GTP binding modulators, primary screen, biochemical, GST-Rac1 beads, flow cytometry, multiplex; Ras-related C3 botulinum toxin substrate 1 (Homo sapiens), P63000; fluorescent GTP binding; actives lie on both sides; 0 = cold GTP competed, 100 = untreated; GTP binding activity (% of control), % at 10 µM; 190,000 compounds, 0.27% hits; AID 757, 2007;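 active means GTP binding activity at least 20 points away from the 100% control level, either lower or higher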
Rab7 wt modul = modulators of GTP binding to Rab7, primary screen, biochemical, wildtype, multiplex bead flow cytometry; Rab7 GTPase wild type (dog), Bodipy-FL-GTP binding; GST-Rab7 beads, fluorescent GTP binding; actives lie on both sides; untreated = 100%, excess cold GTP = 0%; GTP binding activity (percent of control), % at 10 µM; 190,000 compounds, 0.055% hits;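 active means fluorescent GTP binding to Rab7 beads changed by at least 20 points from the 100% baseline, either direction, mostly lower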;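 further: median green fluorescence of bound Bodipy-FL-GTP per Rab7 bead population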
HRas wt GTP bind = modulators of GTP binding to HRas wildtype, primary screen, biochemical, bead-based flow cytometry, multiplex. GTP binding activity, % at 10 µM. 190,000 compounds, 0.14% hits. GST-Ras wt beads, Bodipy-FL-GTP binding; actives lie on both sides;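 active means GTP binding activity at least 20% away from the 100% baseline, either lowered as inhibitor or raised as activator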;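 further: 0% = unlabeled GTP competition control and 100% = no-compound control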
Target sequence (P01112 whole entry, looked up): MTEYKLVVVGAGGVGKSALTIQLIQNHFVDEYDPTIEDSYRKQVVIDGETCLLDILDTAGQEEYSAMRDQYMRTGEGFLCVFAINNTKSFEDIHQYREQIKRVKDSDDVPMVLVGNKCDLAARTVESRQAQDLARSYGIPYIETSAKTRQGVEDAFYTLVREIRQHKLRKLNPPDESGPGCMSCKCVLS
Rab2A wt mod = modulators of GTP binding to Rab2A wildtype, primary screen, biochemical, dog, bead-based flow cytometry, multiplex. Ras-related protein Rab-2A (Canis lupus familiaris), P61105. GST-Rab2 wt beads, Bodipy-GTP binding. GTP binding activity, % at 10 µM. 190,000 compounds, 0.19% hits. AID 760, 2007;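 active means GTP binding activity at least 20 points away from 100%, either lowered or raised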;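 further: 0% = beads with excess unlabeled GTP and 100% = no-compound control corrected for plate trend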
Rac1 act GTP bind = GTP binding modulators of activated mutant Rac1, primary screen, biochemical, bead-based flow cytometry, multiplex, fluorescent GTP; GST-Rac1 activated beads; actives lie on both sides; 100% means binding = to untreated wells; 190,000 compounds, 0.11% hits; percent activity (GTP binding), % at 10 µM;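 active means GTP binding at least 20 percentage points away from the 100% baseline, in either direction, so actives lie on both sides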
Cdc42 wt GTP = modulators of GTP binding to wildtype Cdc42, primary screen, biochemical, multiplex bead flow cytometry, Bodipy-GTP; percent activity (GTP binding), % at 10 µM; AID 761, 2007; GST-Cdc42 beads; actives lie on both sides; 190,000 compounds, 0.2% hits;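 active means percent activity GTP binding at least 20 points away from the 100% baseline, either down as inhibitor or up as activator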;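 further: median bead fluorescence of bound Bodipy-FL-GTP at 100 nM; 0% = excess unlabeled GTP control and 100% = no compound control; below 100% means less GTP binding so inhibitor and above means activator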
Target sequence (P60953 whole entry, looked up): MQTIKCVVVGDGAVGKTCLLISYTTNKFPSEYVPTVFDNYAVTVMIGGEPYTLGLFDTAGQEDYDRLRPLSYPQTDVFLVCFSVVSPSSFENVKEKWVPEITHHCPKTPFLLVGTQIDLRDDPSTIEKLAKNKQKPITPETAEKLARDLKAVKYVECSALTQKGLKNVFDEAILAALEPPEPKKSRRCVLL
* = called active by the depositor; [ ] = remark or other dose.

SMILES	Rac1 wt GTP bind	Rab7 wt modul	HRas wt GTP bind	Rab2A wt mod	Rac1 act GTP bind	Cdc42 wt GTP
COc1ccc(CC2(CO)CCN(S(=O)(=O)c3sccc3C)CC2)cc1	58*	66*	61*	66*	57*	63*
CCCc1cc(NCC2CCCO2)n2c(nc3ccccc32)c1C#N (centres undefined)	96	94	97	97	98	95
c1ccc(CN2CCN(CCOCCOc3cccc4ccccc34)CC2)cc1	88	87	83	78*	80	80
O=C(O)c1cc(-c2ccc(/C=C3/SC(=S)N(Cc4ccccc4)C3=O)o2)ccc1Cl	74*	89	80	78*	77*	76*
CCOC(=O)c1nc(NCc2cccnc2)c2ccccc2n1	99	95	96	95	97	97
COc1ccc([N+](=O)[O-])cc1NC(=O)Cc1ccc(Cl)cc1	100	98	101	99	101	98
Cn1[nH]c(C(F)(F)F)cc1=O	100	98	101	100	97	102
CC1CN(C(=O)c2cccc(S(=O)(=O)Nc3cc(Cl)ccc3Cl)c2)CC(C)O1 (centres undefined)	72*	96	81	78*	83	79*
O=C(Cc1cccs1)Nc1cccc(C(=O)Nc2ccc(C(=O)O)cc2)c1	104	101	99	99	96	100
Cc1ccccc1NC(=O)COC(=O)c1ccc(S(C)(=O)=O)c([N+](=O)[O-])c1	92	99	91	94	82	83
CC(=O)Nc1ccc(Nc2ccc3nonc3c2[N+](=O)[O-])cc1	98	94	95	93	95	95
CS(=O)(=O)c1ccc(C(=O)OCC(=O)NC(=O)C2CCCCC2)cc1[N+](=O)[O-]	89	100	87	82	71*	68*
O=C(COC(=O)c1ccc2c(c1[N+](=O)[O-])C(=O)c1ccccc1C2=O)NC1CC1	70*	91	76*	73*	83	73*
CC(C)C(NC(=S)Nc1ccccc1)C(=O)O (centres undefined)	101	105	104	103	100	101
Cn1c(=O)c([N+](=O)[O-])c(Cl)c2ccccc21	95	92	92	90	91	92
COc1cc(/C=N/NC(=O)c2sc(N)c(C#N)c2C)ccc1O	93	95	93	90	96	96
Cc1nc(-c2ccccc2)sc1C(=O)NN	128*[activator]	104	118	120*[activator]	114	125*[activator]
O=C(COC(=O)c1ccccc1C(=O)c1ccccc1)NCc1ccc(F)cc1	100	95	94	94	92	93
O=[N+]([O-])c1cc2oc3c(c2c(C=NCc2ccccc2)c1O)CCCC3	73*	78*	79*	76*	74*	74*
Cc1cc(N=NC(=O)c2ccccc2O)c2ccccc2c1O	74*	91	83	78*	82	76*
CN(C)S(=O)(=O)c1cccc(NC(=O)c2cc3c(=O)n4ccccc4nc3s2)c1	91	93	89	87	96	96
COC(=O)/C=C/C(=O)Nc1cccnc1	103	96	99	101	99	101
Nc1c(S(=O)(=O)c2ccccc2)c2nc3ccccc3nc2n1/N=C/c1cccc(O)c1	88	95	73*	70*	87	74*
CC(=O)OC(C(=O)NC1CCCCC1)c1ccc(Cl)c(Cl)c1 (centres undefined)	29*	22*	35*	33*	31*	35*
N#C/C(=C/c1ccc([N+](=O)[O-])cc1)C(=O)Nc1ccccc1O	98	94	96	93	97	91
